Measured values: PubChem BioAssay AID618 (Sanford-Burnham Center for Chemical Genomics, 2007)
In all, about 87,000 compounds went through this assay and about 540 (0.62%) were called active. No rule for the calls is given here. The list comes from a sample in which actives are over-represented; it also holds similar structures and randomly drawn compounds. Results with a measured potency or affinity are listed apart.

Test: inhibitors of MT1-MMP promoter transcription, cell-based, luciferase reporter, luminescence (AID 618);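 also: actives suppress MT1-MMP promoter-driven transcription so potencies describe inhibitors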
Conditions: MT1-MMP promoter luciferase reporter cells

Structure (SMILES)	outcome
COc1cccc(-c2nc(-c3ccccn3)no2)c1OC	inactive
CC1CCN(C(=S)c2ccc3c(c2)OCO3)CC1	inactive
O=C(Nc1ccc2c(c1)OCO2)C1CCCCN1S(=O)(=O)c1ccccc1 (stereo not drawn)	inactive
N#CCc1nc2n(n1)Cc1ccccc1-2	inactive
COc1ccc(CCN(Cc2cc3cccc(C)c3[nH]c2=O)C(=O)NC2CCCCC2)cc1OC	inactive
O=C(Nc1ccc(CN2CCOCC2)cc1)c1cccc(F)c1	inactive
Cc1cc(NC(=O)COC(=O)[C@H](Cc2c[nH]c3ccccc23)NC(=O)c2ccc(F)cc2)no1	inactive
Cc1cccc2cc3c(N)c(C(=O)N4CCOCC4)sc3nc12	inactive
Cc1cc(C)nc(SCCn2c(N(C)Cc3ccccc3)nc3c2c(=O)n(C)c(=O)n3C)n1	inactive
Cc1ccc(C(=O)NNS(=O)(=O)c2ccccc2[N+](=O)[O-])cc1	inactive
Cc1ccc(Cn2c(-n3nc(C)cc3C)nc3c2c(=O)[nH]c(=O)n3C)cc1	inactive
O=C1NC2(CCOc3ccccc32)C(=O)N1CC(=O)N(Cc1ccccc1)C1CCS(=O)(=O)C1 (stereo not drawn)	inactive
CCN(CC)CC(O)COc1ccccc1C(=O)CCc1ccccc1 (stereo not drawn)	inactive
CC(C)c1ccc2oc(-c3ccc(NC(=O)c4ncn[nH]4)cc3)nc2c1	inactive
O=C(NCc1cccs1)c1cc(-c2cccc(Cl)c2)on1	inactive
Cc1cc(C)n(C(=O)c2nn(C)c(C)c2[N+](=O)[O-])n1	inactive
CCOC(=O)c1c(C)sc2c1N(C(=O)CN(CC)CC)c1cc(Cl)ccc1S2	inactive
Cc1nn2cc(-c3ccc(-c4ccccc4)cc3)nc2s1	active
CCCC(C)NC(=O)C1CCN(S(=O)(=O)c2ccccc2)CC1 (stereo not drawn)	inactive
Nc1ccc2oc(-c3ccccn3)nc2c1	inactive
C=CCNc1nc(N(c2ccccc2)c2ccccc2)nc(-n2ccnc2)n1	inactive
C=C(C)c1cccc(C(C)(C)NC(=O)N2CCN(CC(N)=O)CC2)c1	inactive
c1ccc2c(-c3nc(-c4ccncc4)no3)cccc2c1	inactive
O=C(COc1ccc(Cl)cc1)NCc1nnc(SCC(=O)NCc2ccc3c(c2)OCO3)o1	inactive
Cc1ccc(C)c(C(=O)CSc2nnnn2C(C)C)c1	inactive
CCOc1ccc(N(CC(=O)Nc2ccccc2C)S(=O)(=O)c2c(C)noc2C)cc1	active

Structure (SMILES)	outcome
COc1cc(SC)ccc1C(=O)Nc1ccccc1	inactive
CC1=C(C(=O)OC(C)C)C(c2cccc(F)c2)N2C(=O)C(C)SC2=N1 (stereo not drawn)	inactive
COc1ccc(OC)c(C2c3c(oc4ccccc4c3=O)C(=O)N2CCCN(C)C)c1 (stereo not drawn)	inactive
CCc1ccc(NC(=O)c2noc3c2CCCCC3)cc1	inactive
CCOC(=O)c1[nH]c(C)c(C(=O)NCCCOC(C)C)c1C	inactive
CCOC(=O)CCn1c(=O)c2c(nc(Br)n2Cc2ccccc2)n(C)c1=O	inactive
O=C(O)c1ccccc1C(=O)N1CCN(c2cccc(Cl)c2)CC1	inactive
COc1ccccc1NC(=O)CSc1nccc(=O)[nH]1	inactive
O=C(Nc1ccc(NC(=O)C2CC2)nc1)c1ccco1	inactive
O=C(Nc1ccc2c(c1)OCCO2)c1cccnc1	inactive
O=S(=O)(Nc1ccc(-c2nc3cccnc3s2)cc1)c1cccs1	inactive
COc1ccc(NS(=O)(=O)c2cc(OC)ccc2NC(=O)c2cc(C)oc2C)cc1	active
CCOc1ccc(NC(=O)c2ccncc2)cc1	inactive
Cc1cc(N2CCOCC2)nc(SCC(=O)c2ccccc2)n1	inactive
COc1cc(NC(=O)CSc2ncnc3c2cnn3Cc2ccccc2)cc(OC)c1	inactive
c1ccc(SCc2nc(-c3ccccn3)no2)cc1	inactive
CC(=NCCCn1ccnc1)C1=C(O)c2ccccc2C1=O	inactive
Cn1c(=O)c2c(nc(SCC(=O)NCc3ccc4c(c3)OCO4)n2Cc2ccc(F)cc2)n(C)c1=O	inactive
CC(Oc1ccc(Cl)cc1Cl)C(=O)NCc1ccncc1 (stereo not drawn)	inactive
O=C(Nc1ccccc1)c1ccc2c(c1)OCCO2	inactive
COc1ccccc1C(=O)N1CCN(c2cccc(Cl)c2)CC1	inactive
COc1ccc(OC(C)C(=O)N2CC(C)OC(C)C2)cc1 (stereo not drawn)	inactive
CCc1ccc2oc(-c3cc(N)cc(C)c3O)nc2c1	inactive
Cc1nc(CC(=O)c2c(C)cc(O)cc2O)cs1	inactive
Oc1ccc(F)cc1-c1cc(-c2ccc3c(c2)OCCO3)n[nH]1	inactive
O=C(N1CCCC1)N1CCN(c2ncnc3c(-c4ccc(Cl)cc4)nsc23)CC1	inactive

Structure (SMILES)	outcome
Nc1ccc2nn(-c3cccc4ccccc34)nc2c1	inactive
CNc1nnc(-c2cccc(N(C)C)c2)s1	inactive
O=C1CC(c2ccco2)c2ccc3ccccc3c2N1 (stereo not drawn)	inactive
COc1cc(C(=O)Nc2cc(C)ccn2)cc(OC)c1OC	inactive
COc1ccc(/C=N/n2c(N)nc3ccccc32)cc1OC	inactive
COc1ccc(C2C(=O)N(C3CCCCC3)CC(=O)N2Cc2ccc3c(c2)OCO3)cc1 (stereo not drawn)	inactive
c1ccc(-c2n[nH]c(-c3ccccn3)n2)cc1	inactive
Cc1ccc(-c2csc(NC(=O)c3ccno3)n2)cc1	inactive
CNCc1ccc(OCc2ccccc2)c(OC)c1	inactive
CC(C)c1ccc(OCc2nc(-c3ccccn3)no2)c(Br)c1	inactive
Cc1c(C(=O)OC(C)CCN(C)C)oc2ccccc12 (stereo not drawn)	inactive
Clc1ccc(-c2nc(N3CCCCC3)nc3ccccc23)cc1	inactive
Cc1ccc(SCc2nc(-c3ccccn3)no2)cc1	inactive
Cc1sc2nc(CSc3nnc(Cc4cccs4)n3C3CCCCC3)[nH]c(=O)c2c1C	inactive
CCOCCCNC(=O)c1ccc(OC)cc1	inactive
COCCn1c(C)cc(C(=O)COc2nc3ccccc3nc2C)c1C	inactive
Cc1nnc(SCC(=O)c2cc(C)n(C3CC3)c2C)s1	inactive
CCn1c(=O)c(=O)n(CC)c2cc(S(=O)(=O)Nc3cccc(OC)c3)ccc21	inactive
Cc1cc(C)cc(-c2nc(-c3ccncc3)no2)c1	inactive
COc1ccccc1NC(=O)NC(=O)N(C(C)C)S(C)(=O)=O	inactive
c1ccc(COc2ccc(OCCn3cncn3)cc2)cc1	inactive
O=C(c1ccc2snnc2c1)N1CCOCC1	inactive
CCC(=O)Nc1ccc2oc(-c3cccc(C)c3)nc2c1	active
Cc1ccc2nc(/C(C#N)=C\c3ccc(N4CCOCC4)o3)[nH]c2c1	inactive
COc1ccc(NC(=O)N2CCCC2C(=O)NCc2ccc(F)cc2)cc1 (stereo not drawn)	inactive
COC(=O)CSc1cc(C(=O)c2nccn2C)c2ccccc2n1	inactive
